We go through 18 compounds from PubChem BioAssay (Tox21).

A short description of assay [1]: qHTS RealTime-Glo MT Cell Viability Assay in HEK293 cells - 0 hour (AID 1224880). Note: top concentration of the series differs between compounds; nearly all actives have a fitted effect of over 45% in size. The gist of the method:
(§1)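 600 HEK293 cells per well, dispensed already mixed with RealTime-Glo MT reagents. Compound dosing came 5 h later. The same wells were read for luminescence at 0, 8, 16, 24, 32 and 40 h of exposure at 37 C.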

A short description of assay [2]: A CellTox Green Cytotoxicity Assay to monitor cytotoxicity in HEK293 cells - 32 hour (AID 1224881). Note: nearly all actives have a fitted effect of over 40% in size. Note: potency is the fitted concentration of half-maximal effect. The gist of the method: (§2)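 Dead-cell fluorescence measured kinetically: asymmetric cyanine dye, HEK293, 600 cells/well, 5 h settle, 23 nL cpd/DMSO, 37 C, reads 0–40 h every 8 h.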
Assay [3] in a line: A CellTox Green Cytotoxicity Assay to monitor cytotoxicity in HepG2 cells - 0 hour (AID 1224882). Note: nearly all actives have a fitted effect of over 35% in size. Note: potency is the fitted concentration of half-maximal effect. The gist of the method: (§3)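 First, HepG2 cells (600/well) mixed with reagent were plated; second, after 5 h at 37 C they received compounds via pintool; third, fluorescence was measured at 0 h through 40 h at 8 h intervals.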
Assay [4] is described as follows: A CellTox Green Cytotoxicity Assay to monitor cytotoxicity in HepG2 cells - 32 hour (AID 1224883). Note: nearly all actives have a fitted effect of over 50% in size. Note: potency is the fitted concentration of half-maximal effect. The gist of the method:
as §3

The nature of assay [5]: A CellTox Green Cytotoxicity Assay to monitor cytotoxicity in HEK293 cells - 8 hour (AID 1224884). Note: nearly all actives have a fitted effect of over 35% in size. Note: potency is the fitted concentration of half-maximal effect. The method in brief:
as §2

A short description of assay [6]: qHTS RealTime-Glo MT Cell Viability Assay in HepG2 cells - 16 hour (AID 1224885). Note: nearly all actives have a fitted effect of over 50% in size. The method in brief: (§4)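 Compound treatment began 5 h after plating HepG2 cells (600/well) with NanoLuc luciferase and prosubstrate. Plates stayed at 37 C for 40 h; luminescence was captured at six time points, 0 h through 40 h.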
The nature of assay [7]: qHTS RealTime-Glo MT Cell Viability Assay in HEK293 cells - 24 hour (AID 1224886). Note: nearly all actives have a fitted effect of over 50% in size. Note: potency is the fitted concentration of half-maximal effect. The method in brief: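 Quantitative high-throughput screen of the Tox21 10K library in HEK293: cells and RealTime-Glo reagents plated together, compound added at 5 h, luminescence monitored through 40 h at 37 C.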
(Quantitative high-throughput screening tests each substance at several concentrations.)

Assay [8] is described as follows: qHTS RealTime-Glo MT Cell Viability Assay in HEK293 cells - 8 hour (AID 1224887). Note: top concentration of the series differs between compounds; nearly all actives have a fitted effect of over 50% in size. The method in brief: as §1
Assay [9] is described as follows: A CellTox Green Cytotoxicity Assay to monitor cytotoxicity in HEK293 cells - 16 hour (AID 1224888). Note: nearly all actives have a fitted effect of over 35% in size. Note: potency is the fitted concentration of half-maximal effect. The gist of the method:
as §2

Assay [10] in a line: qHTS RealTime-Glo MT Cell Viability Assay in HepG2 cells - 0 hour (AID 1224889). Note: nearly all actives have a fitted effect of over 50% in size. The method in brief:
as §4

“And” between values parts separate entries of the source, which are not always exact repeats. Identical values can stand only once. Results filed as inconclusive are left out. The source holds several records for some structures; these can differ, active in one and inactive in another. The source made the active and inactive calls. Calls come from the whole dose curve; as a rule, active = well fitted curve in the direction sought with a large enough effect in the repeat runs; inconclusive = weak or mixed curves; inactive = no such curve, though single readings can be large; an effect the other way counts as inactive or inconclusive.

Turning to `CCCCC(CC)COC(=O)c1ccc(N(C)C)cc1` (stereo not given), the Potency entry in [1], in assay [2], in [3], in [4], in assay [5] and in [6] was “inactive” throughout. Moreover, the Potency result in assay [7], in assay [8], in assay [9] and in assay [10] was “inactive” each time.

For the compound `CC(C)=CCCC(C)CCO` (stereo not given), the Potency entry in assay [1], in assay [2], in assay [3], in assay [4], in [5] and in assay [6] was “inactive” throughout. The Potency entry in assay [7], in assay [8], in assay [9] and in assay [10] was “inactive” each time.

Consider `CC(=O)CC/C=C(\C)CCC=C(C)C`, for which the Potency result in assay [1], in [2], in assay [3], in assay [4], in assay [5] and in assay [6] was “inactive” throughout. Besides, the Potency entry in [7], in assay [8], in [9] and in assay [10] was “inactive” in each case.

Take `c1ccc(Nc2ccccc2)cc1`: the Potency entry in assay [1], in assay [3], in assay [5], in assay [6], in assay [8] and in [9] was “inactive” in each case. Further, in assay [10], the Potency entry was “inactive”. The Potency in assay [2] is 21.9 µM (active) and inactive; in assay [4], 38.9 µM (active) and inactive; in assay [7], 17.4 µM (active) and inactive.

Consider `CCC(C)CO` (stereo not given), for which the Potency entry in assay [1], in assay [2], in assay [5], in assay [6], in assay [8] and in assay [9] was “inactive” each time. Further, the Potency entry in [10] is “inactive”. For the same compound, the Potency result in [3] is “inactive and 43.6 µM (active)”; in assay [4], “inactive and 43.6 µM (active)”; in assay [7], “inactive and 24.5 µM (active)”.

For the compound `Cc1cccc([N+](=O)[O-])c1C`, the Potency result in [1], in assay [2], in [3], in assay [4], in assay [5] and in assay [6] was “inactive” each time. For the same compound, the Potency result in assay [7], in assay [8], in assay [9] and in assay [10] was “inactive” each time.

As for `COC(=O)c1ccccc1`, the Potency entry in assay [1], in [2], in [3], in assay [4], in assay [5] and in assay [6] was “inactive” in each case. Also, the Potency entry in [8], in [9] and in assay [10] was “inactive” in each case. Also, in assay [7], the Potency result was “inactive and 12.3 µM (active)”.

On to `CCCCNS(=O)(=O)c1ccccc1`, for which the Potency result in [1], in assay [2], in assay [3], in assay [4], in assay [5] and in assay [6] was “inactive” in each case. In addition, the Potency result in [8], in [9] and in assay [10] was “inactive” each time. The Potency entry in [7] was “inactive and 6.16 µM (active)”.

In the case of `COC(C)COC(C)COC(C)CO` (stereo not given), the Potency result in [1], in assay [2], in assay [3], in [4], in assay [5] and in assay [6] was “inactive” throughout. Further, the Potency result in assay [7], in [8], in [9] and in [10] was “inactive” each time.

Turning to `Cc1cccc(N(C)C(=S)Oc2ccc3ccccc3c2)c1`, the Potency entry in assay [1], in assay [2], in assay [3], in assay [4], in assay [5] and in assay [6] was “inactive” each time. Further, the Potency entry in assay [7], in assay [8], in [9] and in [10] was “inactive” throughout.

Take `CCCCCCCCCCCO`: the Potency entry in assay [1], in [2], in [3], in assay [4], in assay [5] and in assay [6] was “inactive” each time. Also, the Potency result in assay [7], in [8], in assay [9] and in assay [10] was “inactive” each time.

Regarding `CN(C)c1nc(N(C)C)nc(N(C)C)n1`, the Potency result in assay [1], in [2], in assay [3], in assay [4], in assay [5] and in assay [6] was “inactive” throughout. In addition, the Potency entry in assay [7], in assay [8], in [9] and in assay [10] was “inactive” in each case.

Consider `C=C(C)C1CC=C(C)CC1` (stereo not given), for which the Potency result in assay [1], in assay [2], in assay [3], in assay [4], in assay [5] and in assay [6] was “inactive” throughout. Besides, the Potency entry in assay [7], in assay [8], in assay [9] and in assay [10] was “inactive” throughout.

On to `O=S(=O)(O)c1ccc(O)cc1`, for which the Potency entry in assay [1], in assay [2], in assay [3], in assay [4], in assay [5] and in [6] was “inactive” each time. Also, the Potency entry in assay [7], in assay [8], in assay [9] and in assay [10] was “inactive” throughout.

For the compound `Cc1cc2nc3c(=O)[nH]c(=O)nc-3n(C[C@H](O)[C@H](O)[C@H](O)CO)c2cc1C`, the Potency result in assay [1], in [6], in assay [7], in [8] and in [10] was “inactive” throughout. For the same compound, the Potency in assay [2] was 48.5 µM (active) and 45.5 µM (active) and 11.7 µM (active); in assay [3], 43.2 µM (active) and 40.5 µM (active) and 11.7 µM (active); in assay [4], 43.2 µM (active) and 40.5 µM (active) and 11.7 µM (active); in assay [5], 43.2 µM (active) and 40.5 µM (active) and 11.7 µM (active); in assay [9], 43.2 µM (active) and 40.5 µM (active) and 11.7 µM (active).

For the compound `Cc1ccc2c(n1)Oc1ccc(C(C)C(=O)OCC(=O)N(C)C)cc1C2` (stereo not given), the Potency result in [1], in assay [2], in [3], in assay [4], in assay [5] and in assay [6] was “inactive” in each case. The Potency entry in assay [7], in assay [8], in assay [9] and in assay [10] was “inactive” each time.

Turning to `c1ccc2c(c1)Oc1ccccc1S2`, the Potency result in assay [1], in assay [3], in assay [4], in [5], in [6] and in assay [7] was “inactive” in each case. Further, the Potency result in [8], in assay [9] and in assay [10] was “inactive” in each case. Moreover, the Potency in assay [2] is 49.8 µM (active) and inactive.

Regarding `C[Si](C)(C)O[Si](C)(C)C`, the Potency entry in assay [1], in [2], in assay [3], in assay [4], in [5] and in [6] was “inactive” each time. Besides, the Potency result in [7], in [8], in assay [9] and in assay [10] was “inactive” throughout.
